Reference: PubChem BioAssay (NCATS)
Results filed as inconclusive are left out. Calls of active or inactive are those of the source. Calls come from the whole dose curve; as a rule, active = well fitted curve in the direction sought with a large enough effect; inconclusive = small, poorly fitted or top-dose-only effect, or another doubt; inactive = no such curve, though single readings can be large; an effect the other way counts as inactive or inconclusive.

Assays:
[1] = Viability counterscreen for antagonist of constitutive androstane receptor (CAR) against the NCATS DSHEA and TCM libraries (AID 1794837);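 note: compound exposure lasted 24 h before viability reading; 0% is about no effect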
How it was run: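 Fluorescence from CellTiter-Fluor reports live-cell protease activity in HepG2-CYP2B6-hCAR cells treated for 24 h with substances alongside 48 uM CITCO.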

[2] = Viability counterscreen for agonist of constitutive androstane receptor (CAR) against the NCATS DSHEA and TCM libraries (AID 1794838);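 note: HepG2 cells with CYP2B6 reporter and hCAR plus 0.75 µM PK11195 antagonist; 0% is about no effect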
How it was run: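 In agonist mode, PK11195 is added at 0.75 uM final to HepG2-CYP2B6-hCAR cells dosed with test substances. Cultures incubate 24 h at 37C before a protease-based fluorogenic viability readout.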

[3] = HepG2 viability counterscreen (readout 2: ATP content) against the NCATS DSHEA and TCM libraries (AID 1794840);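 note: HepG2 cells exposed to substances for about 24 h; 0% is about no effect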
How it was run: (§1)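 Cytotoxicity was assessed in HepG2 cells plated at 1,000 cells/well and exposed for about 24 hours to a concentration series. Protease activity and ATP content were measured sequentially in each well.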

[4] = HepG2 viability counterscreen (readout 1: protease activity) against the NCATS DSHEA and TCM libraries (AID 1794841);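 note: cells exposed to compounds for about 24 h before the protease read; 0% is about no effect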
How it was run: as §1

[5] = target: Cytochrome P450 3A4 (Homo sapiens) (UniProt P08684); test: qHTS for inhibitors of CYP3A4 against the NCATS DSHEA and TCM libraries (AID 1919971);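 note: % is set by controls: 0 for no effect and ±100 for the full control effect; inhibition lowers luminescence from luciferin made by CYP3A4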
How it was run: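 Isoform-specific enzyme and substrate levels; enzyme-free wells as background. Reaction: 1x NADPH regenerating system, 30-45 min, room temperature, shielded from light; luminescent detection reagent added, 30 min.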

[6] = target: Cytochrome P450 2D6 (Homo sapiens) (UniProt P10635); test: qHTS for inhibitors of CYP2D6 against the NCATS DSHEA and TCM libraries (AID 1919972); note: % is set by controls: 0 for no effect and ±100 for the full control effect
How it was run: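 qHTS, concentration–response format with most substances from 19.5 nM. CYP2D6 + pro-luciferin substrate, 15 min with compound, then 1x NADPH regen, 30–45 min RT dark. Glo detection 30 min, luminescence. Quinidine control.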

[7] = KB-3-1 P-gp reporter qHTS against the NCATS DSHEA and TCM libraries (AID 1919975); note: 0% is about no effect
How it was run: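 72 h exposure of KB-3-1 cells (DMEM, 10% FBS) to DSHEA/TCM samples, concentration-response; cell viability measured as CellTiter-Glo luminescence after 30 min at room temperature.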

[8] = target: Cytochrome P450 1A2 (Homo sapiens) (UniProt P05177); test: qHTS for inhibitors of CYPIA2 against the NCATS DSHEA and TCM libraries (AID 1919976);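 note: light from luciferin formed by CYP1A2 from a pro-luciferin substrate; series mostly up to about 37 µM; % is set by controls: 0 for no effect and ±100 for the full control effect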
How it was run: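 Furafylline served as the plate control. Compounds met CYP1A2 and pro-luciferin substrate 15 min before NADPH regeneration solution (1x) was added; after 30-45 min at RT, P450-Glo reagent was added for 30 min and luminescence was measured.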

[9] = qHTS Counterscreen for compound interference against the NCATS DSHEA and TCM libraries (AID 1919978); details: firefly luciferase detection reagent interference, luminescence; note: % of control where 0% means no effect
How it was run: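 Read-out is luminescence after 30 min at RT with luciferin detection reagent. Before that, compounds (19.5 nM to 39.8 uM final) sat 15 min at RT with 1 uM D-luciferin or 100 mM potassium phosphate buffer. PTC124 served as intraplate control.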

[10] = Dual reporter qHTS for agonist of Pregnane X Receptor (hPXR) against the NCATS DSHEA and TCM libraries: Fluorescence readout (AID 1920058); note: 0% is about no effect
How it was run: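 In this qHTS counter-read, reporter-bearing HepG2 cells in charcoal-stripped serum received substances for approximately 24 h before viability was assessed fluorometrically with CellTiter-Fluor.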

[11] = target: Nuclear receptor subfamily 1 group I member 2 (Homo sapiens) (UniProt O75469); test: Dual reporter qHTS for agonist of Pregnane X Receptor (hPXR) against the NCATS DSHEA and TCM libraries: Luminescence readout (AID 1920059); note: 0% is about no effect
How it was run: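 hPXR-Luc HepG2 cells, 2000/well in 5% charcoal-stripped FBS medium, attached 5 h, then exposed 24 h at 37C to compounds. Viability by CellTiter-Fluor, then luciferase luminescence with ONE-Glo.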

[12] = target: Nuclear receptor subfamily 1 group I member 2 (Homo sapiens) (UniProt O75469); test: Dual reporter qHTS for antagonist of Pregnane X Receptor (hPXR) against the NCATS DSHEA and TCM libraries: Luminescence Readout (AID 1920060); note: 0% is about no effect
How it was run: (§2)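 Rifampicin-stimulated (2 uM final) hPXR-luciferase HepG2 cells were treated for 24 h with DSNP/TCM substances. Viability came from CellTiter-Fluor fluorescence, reporter activity from ONE-Glo luminescence.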

[13] = Dual reporter qHTS for antagonist of Pregnane X Receptor (hPXR) against the NCATS DSHEA and TCM libraries: Fluorescence Readout (AID 1920061); note: 0% is about no effect
How it was run: as §2

Nuclear receptor subfamily 1 group I member 2 (Homo sapiens), sequence (O75469 whole entry, looked up): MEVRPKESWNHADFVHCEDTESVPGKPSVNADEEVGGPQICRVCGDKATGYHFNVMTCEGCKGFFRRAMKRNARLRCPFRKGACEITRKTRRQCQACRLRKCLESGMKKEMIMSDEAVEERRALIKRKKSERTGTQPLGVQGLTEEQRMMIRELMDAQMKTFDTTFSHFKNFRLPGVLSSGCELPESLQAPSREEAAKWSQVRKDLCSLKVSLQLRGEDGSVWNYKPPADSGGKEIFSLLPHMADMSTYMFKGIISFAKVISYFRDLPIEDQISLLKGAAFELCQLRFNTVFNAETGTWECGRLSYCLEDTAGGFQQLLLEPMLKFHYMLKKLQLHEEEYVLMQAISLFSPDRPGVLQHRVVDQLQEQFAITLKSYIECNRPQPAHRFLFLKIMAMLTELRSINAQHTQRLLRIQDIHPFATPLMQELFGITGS
Cytochrome P450 3A4 (Homo sapiens), sequence (P08684 whole entry, looked up, canonical isoform): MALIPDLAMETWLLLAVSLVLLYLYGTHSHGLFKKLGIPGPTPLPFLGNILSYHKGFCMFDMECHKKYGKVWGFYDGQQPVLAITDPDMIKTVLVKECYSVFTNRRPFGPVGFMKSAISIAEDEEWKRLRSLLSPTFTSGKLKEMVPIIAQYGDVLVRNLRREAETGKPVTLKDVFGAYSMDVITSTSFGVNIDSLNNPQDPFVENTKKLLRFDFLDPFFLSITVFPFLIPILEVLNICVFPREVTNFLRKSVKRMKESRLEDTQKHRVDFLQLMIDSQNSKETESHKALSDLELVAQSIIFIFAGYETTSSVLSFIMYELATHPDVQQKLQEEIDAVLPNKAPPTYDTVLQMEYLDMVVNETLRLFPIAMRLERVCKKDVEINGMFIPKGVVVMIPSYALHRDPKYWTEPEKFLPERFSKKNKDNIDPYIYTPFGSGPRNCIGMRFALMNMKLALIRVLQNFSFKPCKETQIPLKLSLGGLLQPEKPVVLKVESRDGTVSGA
Cytochrome P450 2D6 (Homo sapiens), sequence (P10635 whole entry, looked up): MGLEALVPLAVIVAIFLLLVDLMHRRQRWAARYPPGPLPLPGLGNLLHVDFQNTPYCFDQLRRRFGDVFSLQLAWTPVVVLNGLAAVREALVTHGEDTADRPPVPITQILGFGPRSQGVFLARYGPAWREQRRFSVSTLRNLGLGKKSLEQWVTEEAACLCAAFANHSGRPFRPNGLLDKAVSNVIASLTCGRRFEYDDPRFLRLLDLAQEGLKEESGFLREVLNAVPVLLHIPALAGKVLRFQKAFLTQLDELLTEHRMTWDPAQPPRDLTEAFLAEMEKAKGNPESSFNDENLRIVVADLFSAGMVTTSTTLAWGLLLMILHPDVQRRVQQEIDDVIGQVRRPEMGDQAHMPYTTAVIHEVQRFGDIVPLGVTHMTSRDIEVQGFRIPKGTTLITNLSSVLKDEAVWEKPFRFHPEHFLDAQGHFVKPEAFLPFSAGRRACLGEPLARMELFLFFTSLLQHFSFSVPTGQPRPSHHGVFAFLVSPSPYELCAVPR
Cytochrome P450 1A2 (Homo sapiens), sequence (P05177 whole entry, looked up): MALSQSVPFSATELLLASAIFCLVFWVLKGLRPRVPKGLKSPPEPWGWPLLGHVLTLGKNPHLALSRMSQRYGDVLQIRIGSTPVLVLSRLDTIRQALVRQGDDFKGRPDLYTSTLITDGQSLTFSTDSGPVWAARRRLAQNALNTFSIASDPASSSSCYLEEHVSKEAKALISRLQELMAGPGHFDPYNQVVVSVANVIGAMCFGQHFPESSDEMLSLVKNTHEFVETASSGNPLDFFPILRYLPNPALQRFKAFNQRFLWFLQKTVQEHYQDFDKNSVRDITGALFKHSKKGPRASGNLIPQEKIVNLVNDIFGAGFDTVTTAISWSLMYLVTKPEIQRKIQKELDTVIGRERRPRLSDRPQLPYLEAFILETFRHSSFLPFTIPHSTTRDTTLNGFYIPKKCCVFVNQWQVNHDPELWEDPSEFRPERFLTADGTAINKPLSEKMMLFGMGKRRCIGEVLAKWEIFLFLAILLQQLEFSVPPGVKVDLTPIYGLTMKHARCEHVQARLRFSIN

CC(C)(O)[C@@H]1CC[C@](C)([C@H]2[C@@H](O)C[C@@]3(C)[C@@H]4C[C@H](O)[C@H]5C(C)(C)[C@@H](O[C@@H]6OC[C@@H](O)[C@H](O)[C@H]6O[C@@H]6O[C@H](CO)[C@@H](O)[C@H](O)[C@H]6O)CC[C@@]56C[C@@]46CC[C@]23C)O1
inactive: outcome [1] | outcome [2] | outcome [3] | outcome [4] | Potency [5] | Potency [6] | outcome [7] | Potency [8] | max response [9] 4.11% | outcome [10] | Potency [11] | outcome [12] | outcome [13]
